LYPLA2 counter: counter-screen for PME1 inhibitors: inhibitors of human LYPLA2; AID 2177; recombinant LYPLA2, FP-Rh probe fluorescence polarization; 320,000 compounds, 0.38% hits; inhibition, % at 5.9 µM;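 active means inhibition above the screen-wide mean plus 3 SD, limit set per campaign, cut at about 26% in these data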
LYPLA1 inh: counter-screen for PME1 inhibitors: inhibitors of human LYPLA1; recombinant LYPLA1, FP-Rh probe fluorescence polarization; inhibition, % at 5.9 µM; 320,000 compounds, 0.16% hits; AID 2174;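 active means inhibition above the mean of all tested compounds plus 3 SD, set per campaign, cut at about 14% in these data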;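 further: inhibitors block serine hydrolase probe labeling of LYPLA1 so polarization falls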
Target sequence (O75608 whole entry, looked up): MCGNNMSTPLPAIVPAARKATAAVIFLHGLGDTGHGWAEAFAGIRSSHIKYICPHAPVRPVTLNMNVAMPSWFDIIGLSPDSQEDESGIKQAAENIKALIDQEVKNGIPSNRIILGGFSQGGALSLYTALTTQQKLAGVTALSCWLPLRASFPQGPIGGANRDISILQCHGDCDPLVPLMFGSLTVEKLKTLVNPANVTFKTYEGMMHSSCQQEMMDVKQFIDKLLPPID
EBNA-1 inh: blocks EBNA-1 binding to DNA. EBNA-1 DNA binding, fluorescence polarization. inhibition, % at 14.8 µM. 300,000 compounds, 0.34% hits; in the data active means inhibition above about 28%
GSTO1 counter: blocks human GSTO1 in RBBP9 counter-screen. recombinant GSTO1, activity-based probe fluorescence polarization. P78417. AID 1974. inhibition, % at 5.96 µM. 300,000 compounds, 1.1% hits;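 active means inhibition above the campaign mean inhibition plus 3 SD, cut at about 35% in these data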
Target sequence (P78417 whole entry, looked up): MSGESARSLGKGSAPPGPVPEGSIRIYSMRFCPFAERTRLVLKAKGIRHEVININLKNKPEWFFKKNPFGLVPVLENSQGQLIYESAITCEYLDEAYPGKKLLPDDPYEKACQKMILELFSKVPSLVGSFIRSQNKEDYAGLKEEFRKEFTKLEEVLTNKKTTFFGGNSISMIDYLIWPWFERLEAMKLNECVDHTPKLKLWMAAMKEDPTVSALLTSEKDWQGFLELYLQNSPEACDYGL
PAD4 inh: blocks human protein arginine deiminase 4; 330,000 compounds, 0.41% hits; Q9UM07; recombinant PAD4, RCA probe fluorescence polarization; inhibition, % at 6.36 µM;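 active means percent inhibition above a cutoff equal to the mean of all tested compounds plus 3 SD, cut at about 15% in these data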
ZTA DNA inh: blocks Epstein-Barr virus ZTA, an EBNA-1 counter-screen; 320,000 compounds, 0.15% hits; ZTA-DNA binding, fluorescence polarization; AID 2234; P03206; inhibition, % at 11 µM; in the data active means inhibition above about 33%
GSTO1 inh conf: GSTO1 (human) inhibition, confirmation; shares compounds with GSTO1 counter; recombinant GSTO1, probe fluorescence polarization; inhibition, % at 5.96 µM; 2,400 compounds, 54% hits; AID 2176;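 active means inhibition above the primary screen's cutoff, its mean inhibition plus 3 SD, cut at about 35% in these data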;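 further: loss of polarization as inhibitors block binding of rhodamine sulfonate ester activity probe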
GSTO1 recomb ABPP: blocks recombinant human glutathione S-transferase omega 1; shares compounds with GSTO1 counter; recombinant GSTO1, gel ABPP SE-Rh probe fluorescence; inhibition, % at 1 µM; 130 compounds, 30% hits;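 active means inhibition of the enzyme GSTO1 above about 75%, limit read from the data; inactive means inhibition below that limit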
LYPLA1 confirm: counter-screen for PME1 inhibitors: confirmation of human LYPLA1 inhibitors; shares compounds with LYPLA1 inh; recombinant LYPLA1, FP-Rh probe fluorescence polarization; inhibition, % at 5.9 µM; 480 compounds, 69% hits; AID 2233;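 active means mean inhibition across replicates above the hit cutoff set in the primary screen, cut at about 15% in these data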;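 further: loss of FP-Rh probe labeling of LYPLA1 seen as lower polarization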
LYPLA2 confirm: LYPLA2 (human) inhibition, confirmation counter-screen; shares compounds with LYPLA2 counter; recombinant LYPLA2, FP-Rh probe fluorescence polarization; inhibition, % at 5.9 µM; 1,100 compounds, 72% hits; AID 2232;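 active means mean inhibition across replicates above the hit cutoff set in the primary screen, cut at about 26% in these data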;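 further: blocked labeling of the enzyme by serine hydrolase FP-Rh probe lowers polarization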
Zta DNA confirm: EBV ZTA DNA binding inhibition, confirmation | shares compounds with ZTA DNA inh | Zta-ZRE DNA binding, fluorescence polarization | inhibition, % at 11.1 µM | 320 compounds, 30% hits | AID 2361;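 active means mean inhibition across triplicate runs above the hit threshold derived for the original primary screen, cut at about 33% in these data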
EBNA-1 counter: blocks EBNA-1 DNA binding in ZTA counter-screen; shares compounds with ZTA DNA inh; fluorescence polarization; inhibition, % at 14.8 µM; 320 tested, under 10 active; call rule not given here
PAD4 confirm: confirmation of human PAD4 inhibitors | 1,200 compounds, 28% hits | recombinant PAD4, RCA probe fluorescence polarization | shares compounds with PAD4 inh | inhibition, % at 6.36 µM;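 active means mean inhibition across replicates above the hit cutoff set by the earlier primary screen, cut at about 15% in these data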;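 further: inhibitors block active-site labeling by the probe so polarization falls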
Each line names hits and unclear results; the compound was inactive in the other large screens (follow-up assays come after a bar, where shown). Hits are enriched below; roughly 1.7% of the tested compounds scored in any of these assays.

Cn1ncnc2c(=O)n(C)c(=O)nc1-2	LYPLA2 counter 96, LYPLA1 inh 77, GSTO1 counter 94, PAD4 inh 68, ZTA DNA inh 59 | GSTO1 inh conf 92 | LYPLA1 confirm 88 | LYPLA2 confirm 96 | Zta DNA confirm 72 | EBNA-1 counter inactive | PAD4 confirm 66
CCN1CCC(NCC2CCCCC2)CC1	none
COc1cc(OC)c(C=O)c(OC(=O)N(C)C)c1	none
O=c1[nH]c(=O)n(-c2cccc3ccccc23)c(O)c1/C=N/N1CCCCC1c1cccnc1 (stereo not given)	none
CN(C)C1C(=O)C(C(N)=O)=C(O)C2(O)C(=O)C3=C(O)c4c(O)cccc4C(C)(O)C3CC12 (stereo not given)	GSTO1 counter 70 | GSTO1 inh conf inactive
CCCCn1c(NS(=O)(=O)c2ccccc2)c(C(=O)OCC)c2nc3ccccc3nc21	GSTO1 counter 66, PAD4 inh 63 | GSTO1 inh conf 66 | PAD4 confirm inactive
COCCNC(=O)c1c(N)n(Cc2ccco2)c2nc3ccccc3nc12	none
O=c1c2ccccc2nc(/C=C/c2ccc(O)c(O)c2)n1-c1ccccc1	GSTO1 counter 44 | GSTO1 inh conf inactive
CC1(C)CC[C@]2(C)CC[C@]3(C)C4C[C@@H]5OO[C@@]6(O5)C(CCCC6(C)C)[C@]4(C)CC[C@@]3(C)C2C1 (stereo not given in full)	none
O=[N+]([O-])c1ccc(NCc2ccccc2)c2nonc12	LYPLA2 counter 64, LYPLA1 inh 53 | LYPLA1 confirm 36 | LYPLA2 confirm 50
O=C1NC(=O)N(CC2CCCO2)C(=O)/C1=C/c1cccs1 (stereo not given)	none
C=CCn1c(O)c(C(CC)=Nc2ccc3c(c2)CCC3)c(=O)[nH]c1=O	none
COc1ccc(CC(C)Nc2cccc(F)c2)cc1 (stereo not given)	none
O=C1CNC(c2ccccc2Cl)c2cc(Br)ccc2N1 (stereo not given)	none
C=CCn1c(O)c(C(CC)=Nc2ccc(N(C)C)cc2)c(=O)[nH]c1=O	EBNA-1 inh 127, GSTO1 counter 65, PAD4 inh 30, ZTA DNA inh 138 | GSTO1 inh conf inactive | PAD4 confirm inactive
CCN(CC)C(=O)c1ccc2c(c1)C1C(Cl)C(Sc3ccccc3[N+](=O)[O-])CC1C(C(=O)O)N2 (stereo not given)	GSTO1 counter 52, ZTA DNA inh 54 | GSTO1 inh conf 49 | Zta DNA confirm 39 | EBNA-1 counter inactive
Nc1c(C(=O)OCc2ccccc2)c2nc3ccccc3nc2n1Cc1cccs1	GSTO1 counter 51, PAD4 inh 25 | GSTO1 inh conf inactive | PAD4 confirm inactive
O=C1NC(=O)C(=Cc2csc3ccccc23)C(=O)N1	none
CC(C)Oc1ccc(Cc2c(O)[nH]c(=O)[nH]c2=O)cc1	GSTO1 counter 40 | GSTO1 inh conf inactive
N/C(=N\N=C/c1ccc(-c2ccc(O)c(C(=O)O)c2)o1)N[N+](=O)[O-]	GSTO1 counter 40 | GSTO1 inh conf 57
Cc1nc2ccc(Br)cc2c(=O)n1-c1ccc([N+](=O)[O-])c(C(F)(F)F)c1	none
C[C@]12CC3CC(N)(C1)C[C@@](C)(C3)C2	none
COc1ccc(C[C@@H]2c3cc(O)c(OC)cc3CCN2C)cc1O	none
COc1cc2c(cc1O)[C@@H]1Cc3ccc(OC)c(O)c3CN1CC2	GSTO1 counter 69 | GSTO1 inh conf inactive
CN1CCc2cc3c(c4c2C1Cc1ccccc1-4)OCO3 (stereo not given)	GSTO1 counter 77, PAD4 inh 58 | GSTO1 inh conf 63 | PAD4 confirm inactive
COP(=S)(OC)SCN1C(=O)c2ccccc2C1=O	GSTO1 counter 38 | GSTO1 inh conf 60
Cc1nc(CCl)cc(=O)[nH]1	GSTO1 counter 69 | GSTO1 inh conf 77 | GSTO1 recomb ABPP inactive
O=C(COc1ccc(Cl)cc1)N1CCN(C/C=C/c2ccccc2)CC1	LYPLA2 counter 70, LYPLA1 inh 26 | LYPLA1 confirm 24 | LYPLA2 confirm 77
CCCN1CCc2cc(O)cc3c2[C@H]1Cc1ccc(O)c(O)c1-3	GSTO1 counter 89, PAD4 inh 18 | GSTO1 inh conf inactive | PAD4 confirm inactive
C[n+]1c(-c2ccccc2)c2cc(N)ccc2c2ccc(N)cc21	LYPLA2 counter 116, LYPLA1 inh 89, GSTO1 counter 104, PAD4 inh 81 | GSTO1 inh conf 90 | LYPLA1 confirm 68 | LYPLA2 confirm 76 | PAD4 confirm 74
O=C(NC1(C(F)(F)F)Oc2ccccc2O1)N1CCC2(CC1)OCCO2	GSTO1 counter 42 | GSTO1 inh conf inactive
O=[N+]([O-])c1ccc(N2CCCCCC2)c2nonc12	LYPLA1 inh 16 | LYPLA1 confirm 24
CC(C)CN1CCN(Cc2cccc3c2OCO3)CC1CCO (stereo not given)	none
Oc1cccc2nc3ccccc3nc12	GSTO1 counter 70 | GSTO1 inh conf inactive
CC1CCCN(C(=O)CN2C3CCC2CC(O)(c2ccc(F)cc2)C3)C1 (stereo not given)	none
FC(F)(F)Oc1ccc(NC2=NCCCS2)cc1	none
COP(=O)(OC)C(NS(=O)(=O)c1ccccc1)C(Cl)(Cl)Cl (stereo not given)	none
COc1cc2c(cc1O)C[C@H]1c3c(cc(O)c(OC)c3-2)CCN1C	none
O=C1NC(=O)C(=CN2CCc3ccccc32)C(=O)N1	GSTO1 counter 39 | GSTO1 inh conf inactive
C=CCNC(=O)c1c(N)n(Cc2ccco2)c2nc3ccccc3nc12	none
